High-throughput results as filed in PubChem.
Most compounds without a hit are left out; they make up all but 6.5% or so of the library.
PMK inhibit – inhibitors of Streptococcus pneumoniae phosphomevalonate kinase; inhibition, % at 10 µM; AID 539; actives 0.49% (n = 65,000); purified PMK, PK/LDH-coupled NADH absorbance 340 nm;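 active means top-ranked compounds by inhibition in the single 10 µM screen, taking a fixed number of the strongest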;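 further: 0% = full reaction with DMSO carrier and 100% = background rate without enzyme reaction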
Fluor 339 460 – intrinsic fluorescence of library compounds, ex339/em460 – biochemical, MLSMR library, data from DPM-DC assay, artefact control, profiling panel. compound autofluorescence, ex339/em460 nm, NADH buffer; active compounds read high; 1 = no-compound wells, NADH background. fluorescence fold increase at 10 µM. actives 5.5% (n = 65,000). AID 709;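 active means at 10 µM, mean starting fluorescence two-fold or more over control wells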;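 further: signal is the first read of a kinetic run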
DPM-DC inhibit – S. pneumoniae DPM-DC inhibition. purified DPM-DC, PK/LDH coupled NADH fluorescence. calls only at 10 µM. actives 0.49% (n = 65,000);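 active means the 320 compounds with the highest percent inhibition in the single-dose primary screen, excluding strongly autofluorescent ones, cut at about 32% in these data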;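 further: kinetic rate of NADH fluorescence loss reporting ADP formed by the decarboxylase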
MK inhibit – blocks S. pneumoniae mevalonate kinase; purified MK, PK/LDH-coupled NADH absorbance 340 nm; inhibition, % at 10 µM; actives 0.48% (n = 65,000); AID 555;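 active means ranked among the strongest by inhibition in the single 10 µM screen, a fixed top-ranked set picked for dose follow-up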
A340 absorber – absorbance at 340 nm. fold change at 10 µM. 65,000 tested, under 10 active. compound absorbance at 340 nm, fold over control;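 active means at 10 µM dose, initial 340 nm absorbance at least 2 fold that of control wells; inactive means change under 2 fold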;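 further: initial absorbance extrapolated from kinetic A340 decline of NADH oxidation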
NADH enzymes – blocks coupling enzymes of NAD/NADH assays; IC50, µM (top dose mostly 10 µM), inactives show at the highest dose inhibition; coupled PK/LDH NADH assays, four targets; actives 0.02% (n = 65,000);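 active means single-dose screening hits from any of four coupled enzyme assays that gave an IC50 when retested across doses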;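 further: the DPM-DC format reads NADH fluorescence rather than 340 nm absorbance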
Active calls of the source: *; i = inactive; . = no result given; + = active, no number.

SMILES	PMK inhibit	Fluor 339 460	DPM-DC inhibit	MK inhibit	A340 absorber	NADH enzymes
COC(=O)C1CCC(C)(C(=O)Nc2ccccc2)C1(C)C (stereo not given)	5	1.1	i	0	1	2%
Cc1cc(=O)oc2cc3c(cc12)OCCO3	0	3.6*	.	4	1.1	2%
CCc1c(C(=O)Nc2ccncc2)csc1C	0	1.1	i	7	1	2%
COc1ccccc1CNC(=O)c1cnc2sccn2c1=O	6	1.1	i	1	1.1	4%
O=C(c1ccco1)N1CCN(C(=O)c2cc(-c3ccccn3)nc3ccc(Cl)cc23)CC1	5	1.1	i	11	1.1	7%
CCc1cc(=O)oc2c(CN3CCCC3)c(O)c(Cl)cc12	0	2.3*	.	4	1.1	2%
O=C(NCc1cccnc1)c1cnc2sccn2c1=O	0	2.2*	.	2	1.2	1%
CC1(C)CC(=O)c2cc(OCC(=O)NCc3cccnc3)ccc2O1	7	5.1*	.	0	1	4%
COC(=O)c1cc(-c2c(C)oc3cc(O)ccc3c2=O)c(C)o1	19	2.4*	.	16	1	7%
CCOc1ccc(C(=O)N2CCN(Cc3ccccc3)CC2)cc1	0	1.1	i	13	1	4%
CCN1CCN(C(c2ccc(F)cc2)c2nnnn2Cc2cccs2)CC1 (stereo not given)	27*	1	i	0	1	3%
C=CCn1c(N)c(C(=O)NCC2CCCO2)c2nc3ccccc3nc21 (stereo not given)	7	3.8*	.	9	1	8%
O=C(Nc1ccc(Cl)cc1)Nc1ccccc1C(=O)NCc1ccco1	2	2.1*	i	4	1.1	7%
c1ccc(CSc2nnc3c(n2)OC(c2ccco2)Nc2ccccc2-3)cc1 (stereo not given)	0	0.96	i	0	1.1	2%
COc1ccccc1-n1c(SCC(=O)N2CCCCC2)nnc1-c1ccccc1O	27*	1	i	5	1	11%
Cc1ccc(-c2noc(CNCCCN(C)C)n2)cc1	0	1.1	i	10	1	3%
COc1ccc(-c2cc(C(F)(F)F)n3nc(C(=O)O)nc3n2)cc1	16	2.9*	i	9	1.1	11%
CCc1cc2c(CN3CCN(CCO)CC3)cc(=O)oc2cc1O	9	2.9*	.	6	1	6%
CCC(=O)N(Cc1ccc2c(c1)OCO2)Cc1cc2cc(OC)ccc2[nH]c1=O	18	1.7	i	17	1	15%
CCOC(=O)c1c(CN2CCN(CCO)CC2)n(C)c2cc(Br)c(OC)cc12	0	1.1	i	10	1	3%
COc1ccc(OCCn2c(=N)n(CCO)c3ccccc32)cc1	3	1.1	i	4	1	4%
CCCCc1cc(=O)oc2c(CN3CCCC3)c(O)ccc12	0	2.4*	.	4	1.1	2%
CCOc1ccc2oc(-c3ccccc3)c(C(=O)N3CCN(CCO)CC3)c2c1	6	3.4*	.	1	1	4%
CCc1nnc2sc(-c3ccc(NC(=O)CSc4ccc(Cl)cc4)cc3)nn12	7	3*	+	10	1.1	17%
O=C(NCC1CCCO1)c1coc2nc3ccccc3nc12 (stereo not given)	14	2.5*	+	2	1.1	16%
SMILES	PMK inhibit	Fluor 339 460	DPM-DC inhibit	MK inhibit	A340 absorber	NADH enzymes
O=C(c1noc2c1CCc1ccccc1-2)N1CCc2ccccc2C1	18	1.1	i	0	0.97	6%
COc1ccc(NC(=O)CSc2nc(-c3ccncc3)nn2CC(=O)N2CCCC2)cc1	10	1.1	i	3	0.99	4%
COc1ccc2nc(N3CCC(O)CC3)c(C#N)cc2c1	21	2.9*	i	10	0.99	20%
CCOC(=O)c1c(C)oc2ccc(O)c(CN(C)C)c12	11	1	i	1	0.99	3%
CCOC(=O)c1c(NC(=O)c2nc3n(n2)C(C(F)F)CC(C)N3)sc2c1CCCC2 (stereo not given)	17	5.1*	.	6	1.1	12%
O=C(CSc1nnc2ccccn12)Nc1ccccc1C(=O)NC1CC1	14	0.94	+	0	1	17%
O=C(O)c1ccccc1NCc1ccncc1	2	2*	i	12	1	8%
COc1ccc(N2CCN(c3ccc(NC(=O)C4CCCCC4)cc3C#N)CC2)cc1	8	2.2*	i	1	1	5%
N#Cc1c(N)nc2c(c1-c1ccncc1)CCCCC2	15	1.5	i	8	1	5%
O=C(c1cccc(C(=O)N2CCN(c3ccccc3F)CC2)n1)N1CCN(c2ccccc2F)CC1	14	1.1	i	7	1	7%
COc1cc(OC)cc(-c2nnc(SCC(=O)Nc3cc(C)on3)o2)c1	10	1	i	0	0.98	11%
CC(=O)N1CCN(CC(=O)Nc2c(Cl)cc(Cl)cc2Cl)CC1	0	1.1	i	6	1.1	2%
CC1CCN(c2nc3c(c(=O)[nH]c(=O)n3C)n2CCSc2ncccn2)CC1	2	1	i	1	0.98	1%
O=C(c1cc2ccccc2o1)N1CCN=C1SCc1cccnc1	14	1	i	3	1	6%
O=C(NC1CCCC1)c1cnn2c(C(F)(F)F)cc(-c3ccco3)nc12	18	2.9*	i	3	1.1	15%
CCCc1cc(C(=O)Nc2cc(OC)c(Cl)cc2OC)no1	2	1.1	i	4	1	2%
CCCCCCOC(=O)C(C#N)c1nc2ccccc2nc1N1CCN(CC)CC1 (stereo not given)	17	1.3	i	9	0.99	9%
COc1ccc(-c2nc(-c3ccncc3)no2)cc1OC	13	1.1	i	0	1	5%
O=C(NCc1ccco1)c1ccccc1NS(=O)(=O)c1ccc2c(c1)OCCO2	0	2.9*	+	0	1.1	11%
CC(=O)c1ccc(NS(=O)(=O)Cc2ccccc2)cc1	2	1	i	5	1.1	4%
CCOC(=O)CSc1nc(-c2ccncc2)ccc1C#N	0	1.2	i	6	1.1	2%
CCN1CCN(c2cc(C)c3cc(NC(=O)c4ccncc4)ccc3n2)CC1	2	1.1	i	3	1.1	2%
Cc1cccc(NC(=O)c2sc3nc(-c4ccc(F)cc4)cn3c2C)n1	14	4.5*	.	8	1.1	11%
O=S(=O)(Cc1ccccc1)N1CCC(c2nc(-c3cccs3)no2)CC1	13	3.1*	i	5	1	14%
COc1ccc(N2CCN(C(=O)c3ccc(N4C(=O)NC5CC4(C)Oc4ccccc45)cc3)CC2)cc1 (stereo not given)	11	1.2	i	7	1	6%
